Laboratory results from PubChem BioAssay AID1159580 (chemical genetic matrix, 2015).
The campaign covered roughly 5,500 compounds. About 2,000 (36%) were called active. About 18% were inconclusive and are not listed. No stated cut-off is given here; in the data, active means normalized growth mostly below about 0.91 (no sharp cut-off); inconclusive means no clear call, values can overlap the other calls; inactive means mostly above about 0.92. Some of the results follow.

Assay: chemical genetic growth profiling, strain panel (AID 1159580);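 further: tested at 20 µM; growth read once vehicle control cultures reached saturation at 30 °C; 1 = growth at the plate median or of vehicle wells; lower values mean less growth of the strain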
Settings: S. cerevisiae deletion strains, growth OD
[1] = locus YAL040C, strain CLN3, active compounds read low
[2] = locus YCL061C, strain MRC1 (second series), active compounds read low
[3] = locus YDR363W, strain ESC2, active compounds read low
[4] = locus YER002W, strain NOP16, active compounds read low
[5] = locus YGR078C, strain PAC10, active compounds read low
[6] = locus YJR075W, strain HOC1, active compounds read low
[7] = locus YMR307W, strain GAS1, active compounds read low
[8] = locus YNL175C, strain NOP13, active compounds read low
[9] = locus YNL197C, strain WHI3, active compounds read low
[10] = locus YNL224C, strain SQS1, active compounds read low
[11] = locus YOR083W, strain WHI5 (second series), active compounds read low
[12] = locus YPL055C, strain LGE1, active compounds read low
[13] = locus YPL241C, strain CIN2, active compounds read low
[14] = locus YAL013W, strain DEP1, active compounds read low

Measured: normalized growth

CC(C)(C)c1onc(OCP(=O)(O)O)c1CC(N)C(=O)O (stereo not drawn)
inactive: [1] 1 | [2] 0.997 | [3] 1.02 | [4] 0.996 | [5] 1.01 | [6] 1 | [7] 1.03 | locus YNL128W, strain TEP1, active compounds read low 1.03 | [8] 0.999 | [9] 1.01 | [10] 1.01 | [11] 1.06 | [12] 1 | [13] 0.999

O=C(O)C1=CCCN(CCON=C(c2ccccc2)c2ccccc2)C1
inactive: [14] 1 | [1] 1.04 | [2] 1 | locus YDR150W, strain NUM1, active compounds read low 1 | [3] 0.976 | [4] 0.97 | [5] 0.993 | [6] 1 | locus YMR263W, strain SAP30, active compounds read low 1 | [8] 0.987 | [9] 0.981 | [10] 0.993 | [11] 0.987 | [12] 1 | [13] 1

COc1ccc(CCNC[C@@H](O)c2ccc(O)cc2)cc1OC
inactive: [14] 1.01 | [1] 0.995 | [2] 0.993 | [3] 1.02 | [4] 1.01 | [7] 0.944 | locus YNL153C, strain GIM3, active compounds read low 0.999 | [8] 0.992 | [9] 0.981 | [10] 0.989 | [11] 0.986

CNCC(O)c1cccc(O)c1 (stereo not drawn)
inactive: [14] 0.992 | [1] 0.974 | [2] 0.988 | [3] 0.99 | [4] 1.01 | locus YGR229C, strain SMI1, active compounds read low 1.01 | [7] 0.968 | [8] 1.01 | [9] 0.998 | [10] 1 | locus YNL322C, strain KRE1, active compounds read low 0.976 | [11] 1.02 | [12] 0.984
